This is part of a sample that, as a whole, favours compounds with a hit. Of some 83,000 tested, about 20% had one in any assay.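 The endpoint reported here, percent growth, reads 100 for growth as untreated, 0 for no net growth and -100 for all cells dead.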 A number with no mark means an inactive call. Calls of active or inactive are those of the source. How the source made its calls: active means growth percent below 10; inactive means the rest.

Test systems include SR leukemia; RPMI-8226 leukemia; OVCAR-8 ovarian; OVCAR-5 ovarian; OVCAR-4 ovarian; SK-OV-3 ovarian; IGROV1 ovarian; OVCAR-3 ovarian; HS 578T breast; NCI/ADR-RES ovarian; T-47D breast; BT-549 breast; MDA-MB-435 melanoma; SW-620 colon; MCF7 breast; HCT-116 colon; HCC-2998 colon; KM12 colon.
What all share (assay): NCI-60 one-dose screen, 48 h (100 = growth as untreated, 0 = no growth, -100 = all killed)
What all share (conditions): 10 µM unless noted

In the case of `COc1ccc(/C=C/C(=O)OCC(=O)NNC(=O)c2ccccc2)cc1OC`, the growth is 71.8% with SR leukemia; 79.7% in the experiment with RPMI-8226 leukemia; 102% with OVCAR-8 ovarian; 113% in the experiment with OVCAR-5 ovarian; 101% in the experiment on OVCAR-4 ovarian; 113% in the experiment on SK-OV-3 ovarian. Also, the growth is 87.8% with IGROV1 ovarian; 99.8% in the experiment on OVCAR-3 ovarian; 103% with HS 578T breast; 116% in the experiment on NCI/ADR-RES ovarian; 101% in the experiment on T-47D breast; 98.6% with BT-549 breast. Further, the growth with MDA-MB-435 melanoma is 104%; with SW-620 colon it was 98.4%; in the experiment on MCF7 breast, 85.6%; with HCT-116 colon it was 103%; in the experiment on HCC-2998 colon it was 127%; in the experiment with KM12 colon, 115%.

As to `CCC#CC[C@H]1C/C=C2/C(=O)C=C[C@@H]2C/C=C\CCCC(=O)O1`, the growth in the experiment with SR leukemia is 5.38% (active); with RPMI-8226 leukemia it was 4.15% (active); in the experiment on OVCAR-8 ovarian it was 13.6%; with OVCAR-5 ovarian it was 18.4%; in the experiment on OVCAR-4 ovarian, 40.1%; in the experiment with SK-OV-3 ovarian, 26.5%. Besides, the growth was 7.74% (active) in the experiment with IGROV1 ovarian; 6.81% (active) with OVCAR-3 ovarian; 40.2% in the experiment on HS 578T breast; 22.7% in the experiment on NCI/ADR-RES ovarian; 24.1% in the experiment with T-47D breast; 0.46% (active) with BT-549 breast. Moreover, the growth with MDA-MB-435 melanoma was -0.679% (active); with SW-620 colon it was 0.0835% (active); in the experiment on MCF7 breast it was 18.3%; in the experiment on HCT-116 colon it was -70.9% (active); in the experiment on HCC-2998 colon, -67% (active); in the experiment on KM12 colon, -48.8% (active).

`Cc1sc2nc(CSc3nnc(-c4ccco4)o3)[nH]c(=O)c2c1C`: the growth with SR leukemia was 56.6%; in the experiment on RPMI-8226 leukemia, 67.3%; with OVCAR-8 ovarian it was 104%; in the experiment on OVCAR-5 ovarian, 114%; with OVCAR-4 ovarian, 105%; with SK-OV-3 ovarian, 132%. For the same molecule, the growth in the experiment on IGROV1 ovarian was 109%; in the experiment on OVCAR-3 ovarian it was 108%; in the experiment on HS 578T breast, 115%; in the experiment with NCI/ADR-RES ovarian it was 112%; in the experiment with T-47D breast it was 95.4%; with BT-549 breast, 102%. The growth was 105% in the experiment on MDA-MB-435 melanoma; 101% with SW-620 colon; 104% with MCF7 breast; 115% with HCT-116 colon; 124% in the experiment with HCC-2998 colon; 118% in the experiment with KM12 colon.

In the case of `COc1ncc(-c2ccc3ncnc(Nc4cccc(Cl)c4)c3c2)cc1N(S(C)(=O)=O)S(C)(=O)=O`, the growth was 92.6% in the experiment on SR leukemia; 55.8% in the experiment with RPMI-8226 leukemia; 73.8% in the experiment on OVCAR-8 ovarian; 43.2% with OVCAR-5 ovarian; 77.3% in the experiment with OVCAR-4 ovarian; 52.2% in the experiment on SK-OV-3 ovarian. For the same molecule, the growth was -28.6% (active) with IGROV1 ovarian; 54.9% with OVCAR-3 ovarian; 49.7% in the experiment on HS 578T breast; 72.7% in the experiment with NCI/ADR-RES ovarian; 18.5% in the experiment on T-47D breast; 78.1% in the experiment on BT-549 breast. The growth in the experiment with MDA-MB-435 melanoma is 77.7%; with SW-620 colon, 75.7%; with MCF7 breast it was 27.7%; with HCT-116 colon, 81.2%; with HCC-2998 colon, 76.4%; with KM12 colon, 81.1%.

`Nc1nn2cc(-c3ccc(Cl)s3)nc2c2ccccc12`: the growth is 49.7% in the experiment on SR leukemia; 92% in the experiment on RPMI-8226 leukemia; 105% with OVCAR-8 ovarian; 79.1% in the experiment with OVCAR-5 ovarian; 87.5% in the experiment on OVCAR-4 ovarian; 103% in the experiment with SK-OV-3 ovarian. Further, the growth in the experiment on IGROV1 ovarian is 44.7%; in the experiment on OVCAR-3 ovarian, 77.8%; in the experiment with HS 578T breast, 96.7%; with NCI/ADR-RES ovarian, 86.7%; with T-47D breast it was 55.8%; with BT-549 breast, 105%. Besides, the growth is 93.4% in the experiment on MDA-MB-435 melanoma; 98.6% in the experiment on SW-620 colon; 44.3% in the experiment on MCF7 breast; 77.6% with HCT-116 colon; 92.4% in the experiment on HCC-2998 colon; 79.2% with KM12 colon.

For the molecule `C=CCN=C1NC(=O)/C(=C/c2cc(C(C)(C)C)c(O)c(C(C)(C)C)c2)S1`, the growth was 32.9% in the experiment with SR leukemia; 92.1% with RPMI-8226 leukemia; 95.8% in the experiment with OVCAR-8 ovarian; 92.1% in the experiment with OVCAR-5 ovarian; 70.3% in the experiment on OVCAR-4 ovarian; 74.8% in the experiment on SK-OV-3 ovarian. The growth was 85.7% in the experiment on IGROV1 ovarian; 46.9% in the experiment with OVCAR-3 ovarian; 76.9% in the experiment with HS 578T breast; 70% in the experiment on NCI/ADR-RES ovarian; 47.1% with T-47D breast; 55.6% with BT-549 breast. The growth with MDA-MB-435 melanoma is -2.99% (active); with SW-620 colon it was 63.5%; in the experiment with MCF7 breast it was 43.8%; in the experiment with HCT-116 colon, 46.4%; in the experiment on HCC-2998 colon, 89.8%; in the experiment on KM12 colon, 61.4%.

As for `COc1cc2c(cc1OCCCCn1c(-c3cc(=O)c4ccccc4o3)nc3ccccc31)N=C[C@@H]1CCCN1C2=O`, the growth in the experiment on SR leukemia is 39.8%; in the experiment with RPMI-8226 leukemia, 67.7%; in the experiment on OVCAR-8 ovarian, 106%; in the experiment on OVCAR-5 ovarian, 111%; in the experiment on OVCAR-4 ovarian it was 108%; in the experiment on SK-OV-3 ovarian, 109%. For the same molecule, the growth in the experiment with IGROV1 ovarian is -16.3% (active); with OVCAR-3 ovarian, 111%; with HS 578T breast, 116%; with NCI/ADR-RES ovarian, 110%; in the experiment on T-47D breast it was 79.4%; in the experiment with BT-549 breast, 101%. The growth is 94.9% in the experiment on MDA-MB-435 melanoma; 86.6% in the experiment with SW-620 colon; 72.6% in the experiment on MCF7 breast; 101% in the experiment on HCT-116 colon; 128% in the experiment on HCC-2998 colon; 105% in the experiment on KM12 colon.

With `O=[N+]([O-])c1cccc(-c2cc(-c3cc(Br)ccc3O)[nH]n2)c1`, the growth in the experiment on SR leukemia was 19.7%; with RPMI-8226 leukemia it was -2.85% (active); with OVCAR-8 ovarian, 33.9%; with OVCAR-5 ovarian, 55.4%; in the experiment on OVCAR-4 ovarian it was 16.3%; in the experiment with SK-OV-3 ovarian, 30.6%. In addition, the growth in the experiment with IGROV1 ovarian was 13.7%; in the experiment with OVCAR-3 ovarian, 2.12% (active); in the experiment on HS 578T breast, 46.6%; in the experiment with NCI/ADR-RES ovarian, 19.2%; in the experiment with T-47D breast, 21.1%; with BT-549 breast, 24.1%. In addition, the growth was 13.5% with MDA-MB-435 melanoma; 28.1% in the experiment with SW-620 colon; 6.17% (active) with MCF7 breast; 13.5% in the experiment with HCT-116 colon; 43.7% in the experiment on HCC-2998 colon; 12.5% with KM12 colon.

As to `CC(C)C(C(=O)CCN(C)C)c1ccc(Cl)cc1` (configuration not stated), the growth with SR leukemia is 84%; with RPMI-8226 leukemia, 67.5%; in the experiment with OVCAR-8 ovarian it was 93.3%; with OVCAR-5 ovarian it was 115%; with OVCAR-4 ovarian it was 109%; with SK-OV-3 ovarian, 85.2%. Moreover, the growth with IGROV1 ovarian was 105%; in the experiment on OVCAR-3 ovarian, 108%; with HS 578T breast, 101%; in the experiment on NCI/ADR-RES ovarian, 106%; in the experiment on T-47D breast, 82.9%; with BT-549 breast, 90.5%. For the same molecule, the growth with MDA-MB-435 melanoma was 107%; in the experiment on SW-620 colon, 108%; in the experiment with MCF7 breast, 87.4%; with HCT-116 colon it was 79.9%; in the experiment on HCC-2998 colon, 104%; in the experiment with KM12 colon, 104%.

The values above are taken from PubChem BioAssay (NCI).
